Reference: paper PMC7862700, “An all-to-all approach to the identification of sequence-specific readers for epigenetic DNA modifications on cytosine”

Key:
Experiment in all cases: DAPPL (digital affinity profiling via proximity ligation, sequencing); 10 mM Tris-HCl pH 7.5, 50 mM NaCl, 1 mM DTT, 4% glycerol, room temperature, 30 min; GST-TFs on glutathione beads, 16-mer random dsDNA library, 0.1% formaldehyde crosslink after washing; high values mean tight binding
FLI1 = biological target: T1, FLI1 (Homo sapiens, UniProt Q01543 1-452); conditions: protein: recombinant; tags: N-terminal GST; dsDNA, one strand shown
T1 sequence: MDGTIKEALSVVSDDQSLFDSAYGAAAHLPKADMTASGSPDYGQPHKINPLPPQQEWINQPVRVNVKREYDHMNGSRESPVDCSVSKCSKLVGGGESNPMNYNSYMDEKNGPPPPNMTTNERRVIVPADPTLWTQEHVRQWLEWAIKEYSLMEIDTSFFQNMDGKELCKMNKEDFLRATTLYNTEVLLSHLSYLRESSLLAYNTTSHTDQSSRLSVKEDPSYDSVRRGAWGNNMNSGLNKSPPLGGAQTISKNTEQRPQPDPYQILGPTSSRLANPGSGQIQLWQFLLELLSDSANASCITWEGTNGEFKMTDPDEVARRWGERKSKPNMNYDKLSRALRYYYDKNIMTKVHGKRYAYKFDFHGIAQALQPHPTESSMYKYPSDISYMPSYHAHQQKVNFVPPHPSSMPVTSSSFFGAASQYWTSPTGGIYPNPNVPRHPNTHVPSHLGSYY
Outline: (§1)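 The binding signal reported is, for every hexamer, its read frequency for a factor over its read frequency for the tag-only sample. Reads came from pools of yeast-expressed, GST-fused human transcription factors on glutathione beads, barcoded with DNA and mixed with that sample, which were incubated with 200 nmole of a random double-stranded 16-mer DNA library in Tris/NaCl/DTT/glycerol buffer at room temperature for 30 min. After washing, the pools were crosslinked with 0.1% formaldehyde, proximity-ligated with BsaI/T4 ligase for 1 h at 37 °C, PCR-amplified and sequenced on an Illumina NextSeq500.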

ELK1 = biological target: T2, ELK1 (Homo sapiens, UniProt P19419 1-428); conditions: protein: recombinant; tags: N-terminal GST; dsDNA, one strand shown
T2 sequence: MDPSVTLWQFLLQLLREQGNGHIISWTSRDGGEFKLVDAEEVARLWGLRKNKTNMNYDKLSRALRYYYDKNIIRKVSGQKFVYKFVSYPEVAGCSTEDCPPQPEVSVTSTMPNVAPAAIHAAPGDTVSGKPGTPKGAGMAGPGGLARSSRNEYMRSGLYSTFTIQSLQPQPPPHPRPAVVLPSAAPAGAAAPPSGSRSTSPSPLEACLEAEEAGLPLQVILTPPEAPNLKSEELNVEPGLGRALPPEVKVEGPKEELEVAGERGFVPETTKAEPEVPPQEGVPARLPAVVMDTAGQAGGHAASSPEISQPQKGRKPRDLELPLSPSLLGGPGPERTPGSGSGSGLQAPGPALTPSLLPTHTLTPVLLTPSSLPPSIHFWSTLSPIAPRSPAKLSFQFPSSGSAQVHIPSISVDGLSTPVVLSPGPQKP
Outline: as §1

GABPA = biological target: T3, GABPA (Homo sapiens, UniProt Q06546 1-454); conditions: protein: recombinant; tags: N-terminal GST; dsDNA, one strand shown
T3 sequence: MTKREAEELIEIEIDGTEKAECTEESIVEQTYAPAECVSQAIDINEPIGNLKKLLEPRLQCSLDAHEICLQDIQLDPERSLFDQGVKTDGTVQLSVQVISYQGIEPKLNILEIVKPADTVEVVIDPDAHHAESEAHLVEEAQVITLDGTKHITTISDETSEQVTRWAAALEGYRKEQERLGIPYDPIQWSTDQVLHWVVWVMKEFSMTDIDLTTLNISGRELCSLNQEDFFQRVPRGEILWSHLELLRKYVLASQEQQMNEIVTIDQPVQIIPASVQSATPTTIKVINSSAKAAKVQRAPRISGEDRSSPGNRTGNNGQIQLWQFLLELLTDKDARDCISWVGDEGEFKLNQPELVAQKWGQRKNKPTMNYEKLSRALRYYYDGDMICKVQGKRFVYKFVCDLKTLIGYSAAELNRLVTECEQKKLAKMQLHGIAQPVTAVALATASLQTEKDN
Outline: as §1

ERG = biological target: T4, ERG (Homo sapiens, UniProt P11308 1-479); conditions: protein: recombinant; tags: N-terminal GST; dsDNA, one strand shown
T4 sequence: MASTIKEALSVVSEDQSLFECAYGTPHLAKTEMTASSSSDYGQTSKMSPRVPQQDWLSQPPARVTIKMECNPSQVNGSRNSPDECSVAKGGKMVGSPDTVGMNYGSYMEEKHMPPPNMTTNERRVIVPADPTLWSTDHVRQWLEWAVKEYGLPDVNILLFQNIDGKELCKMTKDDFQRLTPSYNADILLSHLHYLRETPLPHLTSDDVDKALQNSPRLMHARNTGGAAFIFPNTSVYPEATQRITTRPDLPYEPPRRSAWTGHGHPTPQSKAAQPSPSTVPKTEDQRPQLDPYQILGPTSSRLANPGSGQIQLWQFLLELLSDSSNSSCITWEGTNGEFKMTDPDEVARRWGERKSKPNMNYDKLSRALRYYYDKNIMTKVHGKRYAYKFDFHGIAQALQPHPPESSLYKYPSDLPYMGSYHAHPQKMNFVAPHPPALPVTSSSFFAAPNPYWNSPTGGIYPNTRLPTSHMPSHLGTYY
Outline: as §1

ELF1 = ELF1 (Homo sapiens, UniProt P32519 1-619); conditions: protein: recombinant; tags: N-terminal GST; dsDNA, one strand shown
ELF1, sequence (P32519 whole entry): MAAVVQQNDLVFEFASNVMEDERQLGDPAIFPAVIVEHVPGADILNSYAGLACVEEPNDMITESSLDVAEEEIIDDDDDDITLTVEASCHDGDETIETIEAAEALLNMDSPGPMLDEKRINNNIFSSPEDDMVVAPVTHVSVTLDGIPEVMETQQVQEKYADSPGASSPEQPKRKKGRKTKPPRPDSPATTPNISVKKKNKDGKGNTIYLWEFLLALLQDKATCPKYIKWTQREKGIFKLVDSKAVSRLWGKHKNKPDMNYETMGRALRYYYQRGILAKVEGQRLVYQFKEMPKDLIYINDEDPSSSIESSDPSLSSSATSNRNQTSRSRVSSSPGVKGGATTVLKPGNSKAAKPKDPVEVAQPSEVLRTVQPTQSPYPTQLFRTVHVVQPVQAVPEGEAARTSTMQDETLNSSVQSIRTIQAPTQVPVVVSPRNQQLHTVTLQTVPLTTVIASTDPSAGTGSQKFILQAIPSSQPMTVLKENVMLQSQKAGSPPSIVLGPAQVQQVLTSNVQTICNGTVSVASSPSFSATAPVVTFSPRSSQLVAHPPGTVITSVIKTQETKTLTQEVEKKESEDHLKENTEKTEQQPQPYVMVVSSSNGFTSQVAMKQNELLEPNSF
Outline: as §1

EHF = biological target: T5, EHF (Homo sapiens, UniProt Q9NZC4 1-300); conditions: protein: recombinant; tags: N-terminal GST; dsDNA, one strand shown
T5 sequence: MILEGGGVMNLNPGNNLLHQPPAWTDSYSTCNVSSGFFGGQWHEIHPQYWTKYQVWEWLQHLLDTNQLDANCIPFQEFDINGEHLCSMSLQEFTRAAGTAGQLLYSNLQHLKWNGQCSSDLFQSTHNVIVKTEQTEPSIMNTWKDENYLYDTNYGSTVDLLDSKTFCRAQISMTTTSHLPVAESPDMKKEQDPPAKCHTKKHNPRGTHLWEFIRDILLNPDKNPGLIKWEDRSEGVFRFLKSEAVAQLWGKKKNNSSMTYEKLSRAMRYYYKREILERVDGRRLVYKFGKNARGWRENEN
Outline: as §1

SPI1 = SPI1 (Homo sapiens, UniProt P17947 1-270); conditions: protein: recombinant; tags: N-terminal GST; dsDNA, one strand shown
Outline: as §1

SPIB = SPIB (Homo sapiens, UniProt Q01892 1-262); conditions: protein: recombinant; tags: N-terminal GST; dsDNA, one strand shown
SPIB, sequence (Q01892 whole entry): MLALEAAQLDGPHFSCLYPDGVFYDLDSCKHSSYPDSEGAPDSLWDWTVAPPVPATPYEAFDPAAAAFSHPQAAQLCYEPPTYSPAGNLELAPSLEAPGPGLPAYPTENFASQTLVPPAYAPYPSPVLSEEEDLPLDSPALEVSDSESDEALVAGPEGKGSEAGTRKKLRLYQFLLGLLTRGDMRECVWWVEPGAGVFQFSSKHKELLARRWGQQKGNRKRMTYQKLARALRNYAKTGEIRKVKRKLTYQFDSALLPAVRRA
Outline: as §1

ELK3 = biological target: T6, ELK3 (Homo sapiens, UniProt P41970 1-407); conditions: protein: recombinant; tags: N-terminal GST; dsDNA, one strand shown
T6 sequence: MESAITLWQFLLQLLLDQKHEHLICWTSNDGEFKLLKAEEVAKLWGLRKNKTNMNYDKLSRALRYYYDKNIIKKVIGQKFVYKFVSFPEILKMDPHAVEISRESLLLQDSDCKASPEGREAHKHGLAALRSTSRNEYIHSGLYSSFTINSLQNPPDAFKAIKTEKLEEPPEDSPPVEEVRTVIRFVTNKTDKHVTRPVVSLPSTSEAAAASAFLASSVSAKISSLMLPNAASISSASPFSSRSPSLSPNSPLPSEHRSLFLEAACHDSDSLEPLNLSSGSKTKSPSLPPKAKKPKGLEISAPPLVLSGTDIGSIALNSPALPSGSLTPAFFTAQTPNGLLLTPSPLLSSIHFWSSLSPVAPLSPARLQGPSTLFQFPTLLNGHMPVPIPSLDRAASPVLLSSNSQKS
Outline: as §1

FEV = biological target: T7, FEV (Homo sapiens, UniProt Q99581 1-238); conditions: protein: recombinant; tags: N-terminal GST; dsDNA, one strand shown
T7 sequence: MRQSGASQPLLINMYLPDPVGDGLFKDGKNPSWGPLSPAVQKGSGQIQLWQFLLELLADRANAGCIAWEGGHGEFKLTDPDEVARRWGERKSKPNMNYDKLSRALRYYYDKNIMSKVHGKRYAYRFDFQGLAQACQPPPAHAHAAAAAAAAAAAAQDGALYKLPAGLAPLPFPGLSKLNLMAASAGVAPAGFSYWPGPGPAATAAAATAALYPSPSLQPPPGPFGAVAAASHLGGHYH
Outline: as §1

ETV5 = ETV5 (Homo sapiens, UniProt P41161 1-510); conditions: protein: recombinant; tags: N-terminal GST; dsDNA, one strand shown
ETV5, sequence (P41161 whole entry): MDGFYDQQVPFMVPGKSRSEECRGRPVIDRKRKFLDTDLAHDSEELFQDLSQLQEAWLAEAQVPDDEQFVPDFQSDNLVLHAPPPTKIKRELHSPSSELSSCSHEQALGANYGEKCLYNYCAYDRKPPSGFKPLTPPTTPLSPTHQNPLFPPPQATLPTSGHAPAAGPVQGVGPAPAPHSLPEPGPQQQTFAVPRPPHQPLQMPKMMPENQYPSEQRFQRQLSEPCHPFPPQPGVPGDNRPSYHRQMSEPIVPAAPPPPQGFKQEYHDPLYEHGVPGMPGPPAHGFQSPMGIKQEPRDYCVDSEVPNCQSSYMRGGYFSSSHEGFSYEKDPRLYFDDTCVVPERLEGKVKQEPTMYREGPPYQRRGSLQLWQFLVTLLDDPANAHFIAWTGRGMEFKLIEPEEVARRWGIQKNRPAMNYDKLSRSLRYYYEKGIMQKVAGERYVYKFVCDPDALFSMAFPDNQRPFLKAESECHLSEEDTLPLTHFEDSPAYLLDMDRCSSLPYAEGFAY
Outline: as §1

HSF1 = HSF1 (Homo sapiens, UniProt Q00613 1-529); conditions: protein: recombinant; tags: N-terminal GST; chain copies: 3; dsDNA, one strand shown
HSF1, sequence (Q00613 whole entry): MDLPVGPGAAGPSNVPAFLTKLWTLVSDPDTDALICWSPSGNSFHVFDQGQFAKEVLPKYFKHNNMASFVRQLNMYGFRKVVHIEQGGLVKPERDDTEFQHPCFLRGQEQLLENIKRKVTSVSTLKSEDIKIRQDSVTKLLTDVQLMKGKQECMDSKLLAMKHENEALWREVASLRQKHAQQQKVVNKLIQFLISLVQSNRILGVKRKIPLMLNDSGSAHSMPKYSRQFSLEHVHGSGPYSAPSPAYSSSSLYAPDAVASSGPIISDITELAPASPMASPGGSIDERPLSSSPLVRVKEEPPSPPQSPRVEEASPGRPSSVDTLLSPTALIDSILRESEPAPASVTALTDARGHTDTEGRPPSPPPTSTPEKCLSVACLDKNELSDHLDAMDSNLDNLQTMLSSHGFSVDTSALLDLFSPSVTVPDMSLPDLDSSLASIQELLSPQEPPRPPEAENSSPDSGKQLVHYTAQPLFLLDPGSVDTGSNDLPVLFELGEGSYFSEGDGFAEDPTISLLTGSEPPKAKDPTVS
Outline: as §1

SPIC = biological target: T8, SPIC (Homo sapiens, UniProt Q8N5J4 1-248); conditions: protein: recombinant; tags: N-terminal GST; dsDNA, one strand shown
T8 sequence: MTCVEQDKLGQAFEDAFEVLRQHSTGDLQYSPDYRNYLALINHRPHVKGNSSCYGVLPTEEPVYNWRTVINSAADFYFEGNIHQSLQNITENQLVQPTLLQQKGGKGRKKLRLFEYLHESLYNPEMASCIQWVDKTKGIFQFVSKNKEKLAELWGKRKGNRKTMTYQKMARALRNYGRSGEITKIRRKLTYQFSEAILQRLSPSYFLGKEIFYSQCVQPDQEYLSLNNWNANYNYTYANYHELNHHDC
Outline: as §1

ELF4 = ELF4 (Homo sapiens, UniProt Q99607 1-663); conditions: protein: recombinant; tags: N-terminal GST; dsDNA, one strand shown
ELF4, sequence (Q99607 whole entry): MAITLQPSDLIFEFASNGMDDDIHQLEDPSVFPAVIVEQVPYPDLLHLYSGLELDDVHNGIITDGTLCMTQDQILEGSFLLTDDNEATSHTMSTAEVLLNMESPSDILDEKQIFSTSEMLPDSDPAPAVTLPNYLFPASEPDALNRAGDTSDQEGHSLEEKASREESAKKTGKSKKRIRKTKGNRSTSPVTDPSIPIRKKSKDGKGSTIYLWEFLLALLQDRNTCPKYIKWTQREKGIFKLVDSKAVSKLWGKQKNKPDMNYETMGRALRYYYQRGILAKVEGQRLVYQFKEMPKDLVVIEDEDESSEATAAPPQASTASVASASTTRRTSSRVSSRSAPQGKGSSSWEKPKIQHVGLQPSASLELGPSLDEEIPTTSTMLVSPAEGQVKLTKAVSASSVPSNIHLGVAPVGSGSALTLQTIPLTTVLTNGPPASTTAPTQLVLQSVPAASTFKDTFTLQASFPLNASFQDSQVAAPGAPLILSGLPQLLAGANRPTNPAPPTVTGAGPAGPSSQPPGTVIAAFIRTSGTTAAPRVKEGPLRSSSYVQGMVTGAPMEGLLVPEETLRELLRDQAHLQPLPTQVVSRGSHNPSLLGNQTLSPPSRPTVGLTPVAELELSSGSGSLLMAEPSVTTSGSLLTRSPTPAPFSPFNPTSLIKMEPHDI
Outline: as §1

ELK4 = biological target: T9, ELK4 (Homo sapiens, UniProt P28324-2 1-405); conditions: protein: recombinant; tags: N-terminal GST; dsDNA, one strand shown
T9 sequence: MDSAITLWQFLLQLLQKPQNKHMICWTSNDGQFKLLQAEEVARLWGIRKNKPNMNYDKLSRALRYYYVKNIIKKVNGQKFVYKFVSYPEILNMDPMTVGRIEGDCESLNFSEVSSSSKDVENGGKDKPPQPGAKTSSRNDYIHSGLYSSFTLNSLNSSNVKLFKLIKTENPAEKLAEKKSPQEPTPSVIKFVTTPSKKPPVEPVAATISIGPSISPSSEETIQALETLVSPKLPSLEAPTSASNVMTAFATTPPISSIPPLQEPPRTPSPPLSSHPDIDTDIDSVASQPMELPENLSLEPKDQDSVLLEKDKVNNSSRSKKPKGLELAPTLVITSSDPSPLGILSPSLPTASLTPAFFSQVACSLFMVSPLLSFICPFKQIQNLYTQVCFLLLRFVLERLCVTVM
Outline: as §1

ETV2 = biological target: T10, ETV2 (Homo sapiens, UniProt O00321 1-342); conditions: protein: recombinant; tags: N-terminal GST; dsDNA, one strand shown
T10 sequence: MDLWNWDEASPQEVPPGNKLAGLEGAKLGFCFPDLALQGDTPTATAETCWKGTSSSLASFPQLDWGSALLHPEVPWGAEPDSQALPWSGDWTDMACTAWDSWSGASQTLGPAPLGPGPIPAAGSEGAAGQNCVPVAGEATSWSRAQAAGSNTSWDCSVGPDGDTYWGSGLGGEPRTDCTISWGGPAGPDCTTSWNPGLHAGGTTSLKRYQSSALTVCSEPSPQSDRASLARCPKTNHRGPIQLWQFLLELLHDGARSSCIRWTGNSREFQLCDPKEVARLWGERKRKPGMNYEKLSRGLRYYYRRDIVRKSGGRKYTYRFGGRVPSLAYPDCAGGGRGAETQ
Outline: as §1

ETV1 = ETV1 (Homo sapiens, UniProt P50549 1-477); conditions: protein: recombinant; tags: N-terminal GST; dsDNA, one strand shown
ETV1, sequence (P50549 whole entry): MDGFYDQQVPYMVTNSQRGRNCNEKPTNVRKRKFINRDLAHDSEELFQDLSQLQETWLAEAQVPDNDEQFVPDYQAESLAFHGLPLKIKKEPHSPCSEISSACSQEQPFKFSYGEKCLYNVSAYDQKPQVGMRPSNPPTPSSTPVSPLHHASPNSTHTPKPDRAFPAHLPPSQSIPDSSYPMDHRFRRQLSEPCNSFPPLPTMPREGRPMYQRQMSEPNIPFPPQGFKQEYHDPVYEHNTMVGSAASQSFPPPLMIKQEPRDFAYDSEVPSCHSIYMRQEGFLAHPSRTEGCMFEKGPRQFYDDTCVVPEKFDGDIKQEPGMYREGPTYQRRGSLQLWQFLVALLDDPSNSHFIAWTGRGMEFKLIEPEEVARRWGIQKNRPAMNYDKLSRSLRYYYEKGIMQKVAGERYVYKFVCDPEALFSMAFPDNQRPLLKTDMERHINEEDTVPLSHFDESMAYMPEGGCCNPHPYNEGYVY
Outline: as §1

CGATAG
binding signal (FLI1): 1.07 fold enrichment (6-mer frequency, TF over GST control) | binding signal (ELK1): 1.11 fold enrichment (6-mer frequency, TF over GST control) | binding signal (GABPA): 1.18 fold enrichment (6-mer frequency, TF over GST control) | binding signal (ERG): 1.16 fold enrichment (6-mer frequency, TF over GST control) | binding signal (ELF1): 1.15 fold enrichment (6-mer frequency, TF over GST control) | binding signal (EHF): 1.05 fold enrichment (6-mer frequency, TF over GST control) | binding signal (SPI1): 1.1 fold enrichment (6-mer frequency, TF over GST control) | binding signal (SPIB): 1.07 fold enrichment (6-mer frequency, TF over GST control) | binding signal (ELK3): 1.11 fold enrichment (6-mer frequency, TF over GST control) | binding signal (FEV): 1.15 fold enrichment (6-mer frequency, TF over GST control) | binding signal (ETV5): 1.18 fold enrichment (6-mer frequency, TF over GST control) | binding signal (HSF1): 1.14 fold enrichment (6-mer frequency, TF over GST control) | binding signal (SPIC): 1.18 fold enrichment (6-mer frequency, TF over GST control) | binding signal (ELF4): 1.12 fold enrichment (6-mer frequency, TF over GST control) | binding signal (ELK4): 1.16 fold enrichment (6-mer frequency, TF over GST control) | binding signal (ETV2): 1.16 fold enrichment (6-mer frequency, TF over GST control) | binding signal (ETV1): 1.16 fold enrichment (6-mer frequency, TF over GST control)
